# An excerpt weighted towards active compounds, which were near 3.5% of everything screened.
# PPC-1+TRAIL kill: PPC-1 cancer cell killing with TRAIL present; cell killing (% activity), % at 4 µM or 5 µM; actives 0.41% (n = 220,000); PPC-1 cells + TRAIL, ATPLite viability luminescence;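 active means cell killing above 50% in the first pass at 4 µM, then a duplicate retest at 5 µM averaging 50% or more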;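 further: plate controls were cells with TRAIL plus DMSO for no effect and medium-only wells lacking cells for full effect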
# Platelet DG rel: modulates dense granule release in human platelets; AID 1663; inhibition, %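 (compounds screened at 7.5 µM in platelet-rich plasma)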; actives 0.22% (n = 300,000); human platelet-rich plasma, SFLLRN dense granule ATP release, luminescence;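 active means mean replicate score, as percent of positive control, at or above 50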
# HSP90 inh: HSP90 refolding inhibition in rabbit reticulocyte lysate | actives 0.91% (n = 290,000) | luciferase refolding luminescence, 3 h | inhibition, % at 5.6 µM;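 active means inhibition above the screen-wide mean plus 3 SD, computed separately per campaign, cut at about 16% in these data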;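 further: 0% = DMSO wells and 100% = 60 µM geldanamycin wells; inhibitors lower the luminescence because luciferase stays unfolded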
# TROY signal inh: TROY signaling inhibition | Q293 LMP1-TROYcd NF-kB luciferase reporter, 4 h | inhibition, % at 10 µM | actives 0.98% (n = 360,000) | AID 1347056;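 active means compounds whose plate-normalised and pattern-corrected inhibition of the luciferase reporter signal at the single screening dose is 50% or more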
# TWEAK-Fn14 inh: inhibitors of TWEAK-Fn14 interaction signaling | TWEAK-stimulated Fn14 reporter cells, luciferase luminescence, 8 h | inhibition, % at 10 µM | actives 2% (n = 360,000); in the data active means inhibition above about 50%
# TRAIL sens C8: caspase-8 TRAIL sensitization; NB7+C8 cells + TRAIL, ATPlite viability luminescence; inhibition (viability loss, TRAIL sensitization), % at 10 µM; actives 1% (n = 360,000);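 active means compounds causing at least 50% loss of cell viability in the single-dose screen, relative to plate controls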
# The depositor's hits bear a star; . = no result shown.
SMILES,PPC-1+TRAIL kill,Platelet DG rel,HSP90 inh,TROY signal inh,TWEAK-Fn14 inh,TRAIL sens C8
CCOC(=O)C(C)(C)N(Cc1ccc(Cl)cc1)S(=O)(=O)c1ccc(Cl)c([N+](=O)[O-])c1,14,-4,-3,.,.,.
O=S(=O)(c1ccc(NC(=S)NCCC(c2ccccc2)c2ccccc2)cc1)N1CCOCC1,38,1,-1,39,56*,6
CN(C)C(=O)c1nc2ccccc2s1,12,-8,0,21,18,22
CC1(C)N=C(N)N=C(N)N1c1ccc(OCC(=O)N2CCOCC2)cc1,.,.,.,9,-21,75*
C=C1[C@@H](O)[C@H](Cc2ccccc2)N(Cc2ccccc2Br)S1(=O)=O,.,.,.,24,67*,28
NC(=S)N/N=C\c1ccccc1OCc1ccccc1,-3,5,-3,7,25,14
CC1(c2ccccc2)NC(=O)N(CC(=O)N2CCN(S(=O)(=O)c3ccccc3[N+](=O)[O-])CC2)C1=O (stereo not given),.,57*,-4,0,-11,3
O=C(NCc1ccco1)c1ccc(-c2ccc3nccn3c2)cc1,.,.,.,-11,2,10
CC(c1ccccc1)N1C(=O)c2ccc(C(=O)Nc3ccc(Br)cc3C(=O)O)cc2C1=O (stereo not given),.,12,-5,64*,10,4
O=C(Oc1ccc(N(C(=O)c2ccncc2)S(=O)(=O)c2ccc(F)cc2)cc1)c1ccncc1,11,9,-2,44,41,2
COc1cccc(CN(C)CC(=O)Nc2cccc(S(N)(=O)=O)c2)c1OC,17,6,-1,-11,6,-5
Cc1cc(C(=O)Nc2nc(C)c(C(=O)N(C)C)s2)ccc1[N+](=O)[O-],2,-3,11,62*,54*,17
COCCNC(=O)c1cc(-c2ccncc2)nc2ccc(S(=O)(=O)N3CCOCC3)cc12,-1,-1,-6,64*,8,-1
CC(C)CCCC(C)CCOC(=O)CN1CCCC1 (stereo not given),-2,-37,-2,-6,68*,-9
c1ccc(-c2noc(CN3CCOCC3)n2)cc1,14,-7,-2,-18,-18,19
Cc1ccc(C=Nc2ccc(N(C)C)cc2)o1,-2,6,-1,5,62*,2
O=C(CN1CCOCC1)OCCCC1CCCCC1,13,0,1,-14,-4,-2
COCCCNC(=O)/C=C1\Sc2ccccc2N(Cc2ccccc2F)C1=O,14,3,2,-29,103*,19
O=C(NC1CCCCC1)C1c2ccccc2OCC(=O)N1CCc1ccccc1 (stereo not given),.,.,.,-2,-6,0
NC(=S)NCc1cccnc1,16,1,5,0,-9,-3
CN1OC[C@@H]2CN(Cc3ccc(Cl)cc3)[C@H](c3ccc(-n4ccnc4)cc3)C[C@@H]21,.,.,.,5,-11,-4
Cc1ccc(NC(=O)c2cc(S(=O)(=O)N3CCCCC3)ccc2N2CCOCC2)c(C)c1,.,.,.,3,-9,-10
COc1cccc(-c2ccc3ncnc(NCc4ccc5c(c4)OCO5)c3c2)c1,.,.,.,31,80*,2
C[C@@H]1COC(=O)[C@H](NC(=O)OCC2c3ccccc3-c3ccccc32)C/C=C\C[C@@H](CC(=O)N[C@@H](CO)Cc2ccccc2)C(=O)N1,.,.,.,2,2,11
O=C1CC(c2ccccc2)=NN1c1ccccc1,.,.,.,52*,-18,-7
SMILES,PPC-1+TRAIL kill,Platelet DG rel,HSP90 inh,TROY signal inh,TWEAK-Fn14 inh,TRAIL sens C8
COc1cc(CN2CCC(C(=O)NC(c3ccc(-c4ccccc4)cc3)c3cnccn3)CC2)cc(OC)c1 (stereo not given),.,.,.,2,-1,13
CCc1ccc2c(c1)C(=O)c1ccccc1C2=O,25,-4,2,-67,-36,12
OCC1OC(n2cnc3c(NC4CCCC4)ncnc32)C(O)C1O (stereo not given),.,82*,.,13,-41,10
CC(=O)Nc1ccc(NC(=O)COc2ccc3c(c2)CCC3)cc1,22,4,0,-12,-2,-3
CCCCn1c(N)c(N(CCOC)C(=O)c2ccc(F)c(S(=O)(=O)N3CCOCC3)c2)c(=O)[nH]c1=O,.,.,.,4,-14,7
O=C(COC(=O)c1ccc[nH]c1=O)Nc1ccc(S(=O)(=O)N2CCCC2)cc1,11,-3,4,56*,10,-7
C[C@H]1CC[C@]2(O[C@H](CCO)C[C@@H](O)[C@@H]2O)O1,3,-8,.,-8,-6,-7
CC(=O)N(CC(=O)N(CC(=O)O)c1ccc(Cl)cc1)c1ccc(Cl)cc1,.,.,.,-16,27,-3
CC(=O)Nc1ccc(C=NNc2nnc(NN=Cc3ccc(NC(C)=O)cc3)c3ccccc23)cc1,.,.,.,38,56*,64*
CC(CCc1ccccc1)NC(=O)COC(=O)c1ccc(S(C)(=O)=O)c([N+](=O)[O-])c1 (stereo not given),15,-2,-1,70*,71*,1
COc1cc(OC)cc(C(=O)c2c(C)c(C#N)c3ccccn23)c1,.,8,2,-24,10,10
O=C(Nc1ccsc1C(=O)O)c1cccc(Oc2ccccc2)c1,.,5,13,53*,53*,49
O=c1[nH]c(N/N=C\c2ccc3c(c2)OCO3)nc2ccccc12,44,1,0,-12,10,52*
Cn1nnnc1Sc1ncnc2scc(-c3ccsc3)c12,.,.,.,33,72*,-3
COc1ccc(Cl)cc1NC(=O)C/C(C)=N/NC(=O)c1ccc(O)cc1,.,2,4,-4,-4,8
CC(C)c1nnc(NC(=O)CS(=O)(=O)Cc2ccccc2)s1,15,-3,0,-9,16,-10
CCOC(=O)C1CCN(c2ncnc3cc(OC)c(OC)cc23)CC1,-2,58*,-1,7,-10,-7
COc1cc(NC(=O)c2cccnc2)c(Cl)cc1NC(=O)c1ccc(Cl)cc1,.,14,-2,2,10,-6
Cc1sc2ncnc(N3CCC(C(=O)Nc4nc(-c5cccs5)cs4)CC3)c2c1C,.,-29,.,25,67*,31
COc1ccc([C@H]2C[C@@H](O)[C@H](n3cc(C4CC4)nn3)CN2Cc2cccs2)cc1,.,.,.,-1,-2,5
O=S(=O)(Nc1cc(Cl)ccc1-n1cncn1)c1cc(Br)ccc1Br,.,.,.,58*,46,16
O=C1NN(c2ccccc2)C(=O)/C1=C/c1ccc(Sc2ccc(Cl)cc2)o1,0,2,7,-6,63*,10
COc1ccc(/C=N/NC(=O)c2cc(C)n(-c3ccccc3)c2C)cc1OC,7,0,13,62*,14,12
O=C(NCCCc1ccccc1)C1CC(=O)N(c2ccc3c(c2)OCCO3)C1 (stereo not given),6,13,9,26,71*,-8
CCc1ccc(OCC(=O)NC(NC(=S)Nc2ccccc2)C(Cl)(Cl)Cl)cc1 (stereo not given),0,-2,-1,53*,74*,1

# Compound activity as filed in PubChem BioAssay.
